Screens deposited in PubChem by National Center for Advancing Translational Sciences (NCATS).
Only some compounds are listed: those with a hit (about 11% of all), similar ones and a draw of the others.
PI5P4K alpha inh = PI5P4K alpha (human) kinase inhibition. max response, %. 330,000 tested, 1.2% active. AID 652105. PI5P4Kalpha enzyme, ADP-Glo luminescence, 60 min; stronger effect = lower value. P48426; active means max response of -50% or lower; inconclusive means between -30% and -50%; inactive means -30% or higher; further: value at the top dose of about 77 µM; on the % scale 0 is the no-effect control and ±100 the full control effect
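Reactions run in 0.038 M HEPES pH 7.4, 0.28 mM EGTA, 0.1% CHAPS and 5% DMSO, with PI5P4Kalpha, substrate, compound and 5 microM ATP final, one hour at room temperature. Readout is ADP-Glo luminescence.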
HP1b binding inh = HP1-beta chromodomain-methylated histone interaction inhibition. P83916. AlphaScreen HP1-beta / biotin-H3K9me3 peptide binding. Potency, µM (highest dose often 114 µM), for inactives: at the highest dose activity change, negative = inhibition, usual class: inhibitors. 390,000 tested, 0.56% active; further: potency means the concentration at half of the fitted maximal effect; nearly all actives have a fitted effect of over 70% in size
Target sequence (P83916 whole entry, looked up): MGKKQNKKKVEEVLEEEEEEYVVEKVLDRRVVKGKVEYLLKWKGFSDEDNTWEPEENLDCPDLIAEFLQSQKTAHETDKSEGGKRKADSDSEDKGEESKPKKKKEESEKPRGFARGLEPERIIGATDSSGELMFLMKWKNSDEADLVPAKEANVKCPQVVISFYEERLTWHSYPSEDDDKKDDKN
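HP1-beta protein (50 nM final) preincubated 30 min at room temperature with biotinylated H3(1-18)K9me3 peptide (50 nM) in PBS pH 7.4, 0.01% Tween-20, then compound added for 30 min. AlphaScreen streptavidin donor/nickel chelate acceptor beads (10 ug/mL final), 30 min dark, luminescence read.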
BAZ2B inh = inhibitors of human BAZ2B bromodomain | AlphaScreen BAZ2B-H3K14Ac peptide displacement | Potency, µM (top dose mostly 114 µM), inactives show top-dose activity change, negative = inhibition, usual class: inhibitors | 360,000 tested, 4.4% active | AID 504333; further: potency means the concentration at half of the fitted maximal effect; on the % scale 0 is the no-effect control and ±100 the full control effect; nearly all actives have a fitted effect of over 60% in size
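AlphaScreen luminescence quantifies BAZ2B engagement of H3K14Ac peptide; the protein and biotinylated peptide are both at 50 nM final, buffer PBS pH 7.4 with 0.01% Tween-20, all steps at room temperature.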
JMJD2A Tudor inh = JMJD2A Tudor domain (human) inhibition | O75164 | AlphaScreen JMJD2A-Tudor / H3K4me3 peptide binding | Potency, µM (highest dose often 114 µM), without a hit: top-dose activity change, negative = inhibition, most hits filed as inhibitors | 390,000 tested, 4.4% active; further: potency means the concentration at half of the fitted maximal effect; on the % scale 0 is the no-effect control and ±100 the full control effect; nearly all actives have a fitted effect of over 50% in size
L3MBTL1 block = inhibitors of human L3MBTL1; 230,000 tested, 0.66% active; AID 485360; AlphaScreen L3MBTL1–H3K9me1 peptide binding; Potency, µM (series often up to 57.1 µM), for inactives: at the highest dose activity, negative = inhibition, usual class: inhibitors; further: potency means the concentration at half of the fitted maximal effect; on the % scale 0 is the no-effect control and ±100 the full control effect; nearly all actives have a fitted effect of over 60% in size
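L3MBTL1 (50 nM) pre-complexed 30 min with biotinylated H3(1-15)K9me1 peptide (75 nM), then compounds added for 30 min at room temperature; AlphaScreen streptavidin donor/nickel chelate acceptor beads (10 ug/mL final) read after 30 min dark incubation.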
G9a inh = G9a (human) methyltransferase inhibition; Q96KQ7; G9a H3K9 monomethylation, AlphaScreen, 2 h; Potency, µM (series often up to 102 µM), inactives show at the highest dose activity, negative = inhibition, actives largely listed as inhibitors; 350,000 tested, 8.8% active; further: potency means the concentration at half of the fitted maximal effect; on the % scale 0 is the no-effect control and ±100 the full control effect; nearly all actives have a fitted effect of over 75% in size
Target sequence (Q96KQ7 913-1193 limits assumed): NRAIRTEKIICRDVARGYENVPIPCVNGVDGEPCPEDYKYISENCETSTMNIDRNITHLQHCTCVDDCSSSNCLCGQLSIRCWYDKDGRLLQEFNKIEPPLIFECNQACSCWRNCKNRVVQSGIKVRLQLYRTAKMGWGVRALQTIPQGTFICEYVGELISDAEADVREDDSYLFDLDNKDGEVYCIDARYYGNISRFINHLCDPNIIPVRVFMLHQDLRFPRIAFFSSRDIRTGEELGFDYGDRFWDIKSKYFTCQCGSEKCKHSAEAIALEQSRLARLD
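AlphaScreen read-out: biotin-H3K9 peptide (500 nM) methylation by 20 nM enzyme with 20 uM SAM, 2 h at room temperature after 15 min compound preincubation; anti-monomethyl H3K9 antibody plus donor/acceptor beads, 10 min dark.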
* = called active by the depositor; [ ] = dose if it differs, or a comment. Unless noted, the call rests on the fitted dose curve; in most records, active means well fitted inhibition curve with a large enough effect; inconclusive means small, poorly fitted or top-dose-only effect; inactive means no such curve, though single readings can be large or run the other way.

`O=[N+]([O-])c1cccnc1-n1cnc2ccccc21` gave PI5P4K alpha inh -0.9, HP1b binding inh 20.7%, BAZ2B inh -10.5%, JMJD2A Tudor inh -5.5%, L3MBTL1 block 3.4% and G9a inh 44.7µM*.
Screening Cc1ccc(S(=O)(=O)Cn2nnnc2C(C(C)C)N2CCSCC2)cc1 (stereo not given) returned HP1b binding inh 24.8%, BAZ2B inh 1.7%, JMJD2A Tudor inh -12.2%, L3MBTL1 block -1.2% and G9a inh 35.5µM*.
For CC(=O)N1CCN(c2ccc(NCc3ccc(-c4cccc(Cl)c4)o3)cc2)CC1 the results were HP1b binding inh inconclusive, JMJD2A Tudor inh 39.8µM* and L3MBTL1 block inconclusive.
CO/N=C/c1ccc(Sc2ccc(C)cc2)c([N+](=O)[O-])c1 was read as PI5P4K alpha inh -1.8, HP1b binding inh inconclusive, BAZ2B inh inconclusive, JMJD2A Tudor inh inconclusive and G9a inh inconclusive.
`CCOc1ccc(NC(=O)c2nc3nc(C)cc(C(F)F)n3n2)cc1` gave HP1b binding inh 11.8%, BAZ2B inh -17.3%, JMJD2A Tudor inh -15.8% and G9a inh 4.9%[59 µM].
Screening CCOc1ccccc1NC(=O)CN1C(=O)C2(SCC(=O)N2c2cccc(F)c2)c2ccccc21 (stereo not given) returned HP1b binding inh 30.0%, BAZ2B inh 9.6%[57.1 µM], JMJD2A Tudor inh -3.6% and G9a inh 2.4%[59 µM].
Cc1c(Cl)cccc1NC(=O)C(C)n1c(=O)cc(C)c2c(C)nn(-c3ccccc3)c21 (stereo not given) was read as HP1b binding inh 13.4%, BAZ2B inh -6.7%, JMJD2A Tudor inh -11.7% and G9a inh 10.6%[59 µM].
CCc1nc(SCc2cc(=O)c3cc(C)ccc3[nH]2)n[nH]1 was read as HP1b binding inh 12.9%[57 µM], BAZ2B inh 10.3%, JMJD2A Tudor inh -12.0% and G9a inh 28.3%[59 µM].
`Cc1ccc(S(=O)(=O)C(CNC(=O)C(=O)NCc2ccc(Cl)cc2)c2cccs2)cc1` (stereo not given) gave HP1b binding inh 23.8%, BAZ2B inh -5.6%, JMJD2A Tudor inh -8.1% and G9a inh 7.6%[59 µM].
`O=C(Nc1ccccc1)c1nc[nH]c1C(=O)NCc1ccccc1` gave PI5P4K alpha inh 4.8, HP1b binding inh 52.4%, BAZ2B inh -9.4%, JMJD2A Tudor inh -25.7%, L3MBTL1 block -2.2% and G9a inh -3.1%[0.501 µM].
O=C(O)c1cc(=O)[nH]c(=O)[nH]1 was read as G9a inh 11.7%[59 µM].
`Cc1ccc(/C=N/NC(=O)c2ccccc2OCc2cccc(Br)c2)o1` gave PI5P4K alpha inh -18.2, HP1b binding inh inconclusive, BAZ2B inh -38.6%, JMJD2A Tudor inh -35.8%, L3MBTL1 block -0.1% and G9a inh 25.1µM*.
N#CCCn1c(=O)c(-c2ccccc2)nc2cnc(N3CCOCC3)nc21 was read as G9a inh 3.4%[0.501 µM].
For CCNc1ncc2ncc(=O)n(Cc3ccc(F)cc3)c2n1 the results were G9a inh 14.6%[0.501 µM].
CC(=O)Nc1cccc(-c2nc3ccccc3c(=O)o2)c1 was read as PI5P4K alpha inh -1.8, HP1b binding inh 58.5%, BAZ2B inh 0.9%, JMJD2A Tudor inh -8.7%, L3MBTL1 block 13.4% and G9a inh 11.2µM*.
Screening COc1ccc(-n2c(-c3cccc(C)c3[N+](=O)[O-])n[nH]c2=S)cc1 returned PI5P4K alpha inh -11.7, HP1b binding inh inconclusive, BAZ2B inh -5.3%, JMJD2A Tudor inh inconclusive, L3MBTL1 block -1.6% and G9a inh 3.16µM*.
Screening Oc1ccc2ccccc2c1-c1sc(Nc2ccccc2)n[n+]1-c1ccc(F)cc1 returned PI5P4K alpha inh 0.8, HP1b binding inh 20.6%, BAZ2B inh inconclusive, JMJD2A Tudor inh inconclusive, L3MBTL1 block -8.3% and G9a inh 39.8µM*.
For Cc1ccc(N(CC(=O)Nc2ccccc2-c2ccccc2)S(=O)(=O)c2ccccc2)c(C)c1 the results were PI5P4K alpha inh 7.8, HP1b binding inh 8.0%, BAZ2B inh -26.6%, JMJD2A Tudor inh -14.3%, L3MBTL1 block -6.1% and G9a inh 8.91µM*.
`Cc1ccc(S(=O)(=O)NCCNS(=O)(=O)c2ccc(C)cc2)cc1` gave PI5P4K alpha inh 3.2, HP1b binding inh 14.2%, BAZ2B inh -17.5%, JMJD2A Tudor inh -7.8% and G9a inh -16.9%.
O=C1CC(c2ccco2)CC(O)=C1C=Nc1cc(Cl)ccc1O (stereo not given) was read as PI5P4K alpha inh -19.1, HP1b binding inh inconclusive, BAZ2B inh 44.7µM*, JMJD2A Tudor inh 79.4µM*, L3MBTL1 block 35.5µM* and G9a inh inconclusive.
`COc1cc(NC(=O)Cn2c(=O)n(C(C)C)c(=O)c3oc4ccccc4c32)cc(OC)c1` gave HP1b binding inh 23.2%, BAZ2B inh -15.2%, JMJD2A Tudor inh -4.8% and G9a inh 0.6%[59 µM].
Screening CCN(CC)CCCNC(=O)c1c(C)oc2ncnc(N3CCOCC3)c12 returned HP1b binding inh 23.3%, BAZ2B inh 10.0%[57.1 µM], JMJD2A Tudor inh 9.7% and G9a inh 4.3%[59 µM].
CCCC(=O)NCC1(N(C)C)CCCCC1 was read as HP1b binding inh 21.5%, BAZ2B inh 2.5%, JMJD2A Tudor inh -11.6% and G9a inh 1.9%[59 µM].
Screening COC(=O)c1ccccc1NC(=S)NC(NC(=O)c1ccccc1[N+](=O)[O-])C(Cl)(Cl)Cl (stereo not given) returned PI5P4K alpha inh -8.4, HP1b binding inh 0.6%, BAZ2B inh 1.4%, JMJD2A Tudor inh -19.8%[57.1 µM], L3MBTL1 block -6.3% and G9a inh 3.55µM*.
Screening O=C(NC1(C(F)(F)F)NC(=O)N(Cc2ccccc2)C1=O)c1cccnc1 (stereo not given) returned PI5P4K alpha inh 6.9, HP1b binding inh 25.5%, BAZ2B inh inconclusive, JMJD2A Tudor inh -2.5% and G9a inh 6.8%.
`Nc1ccc(C(=O)N(CCO)CCO)cc1` gave PI5P4K alpha inh -5.3, HP1b binding inh 23.8%, BAZ2B inh -24.2%, JMJD2A Tudor inh -8.6%, L3MBTL1 block 3.9% and G9a inh -3.9%.
Cc1cc(OCC(=O)NCC2(N3CCN(C)CC3)CCCCC2)cc(C)c1Cl was read as HP1b binding inh 42.2%, BAZ2B inh -4.9%, JMJD2A Tudor inh -0.3% and G9a inh 0.9%[59 µM].
For CC(C)(C)n1cnc2cc(NC(=O)c3cccs3)ccc21 the results were PI5P4K alpha inh -7.3, HP1b binding inh 38.4%, BAZ2B inh -19.7%, JMJD2A Tudor inh -13.7%, L3MBTL1 block -0.7% and G9a inh 39.8µM*.
COc1ccc(/C=C2\SC(=S)N(NS(=O)(=O)c3ccccc3)C2=O)c(OC)c1 was read as PI5P4K alpha inh -58.3*, HP1b binding inh 6.2%, BAZ2B inh -20.9%, JMJD2A Tudor inh -25.8% and G9a inh inconclusive.
